This is a sample that favours compounds with a hit; in the whole collection about 28% have one here.
Plk1 PBD FP – blocks phosphopeptide binding to human Plk1 polo box domain. actives 0.13% (n = 97,000). P53350. Plk1 PBD phosphopeptide binding, fluorescence polarization. inhibition, %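 (tested at about 20 µM)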; in the data active means inhibition above about 34%, passing the limit was not always enough
CYP2C19 inh – human CYP2C19 inhibition; AID 778; P33261; inhibition, % at 5 µM; actives 21% (n = 96,000); CYP2C19 Supersomes, luciferin-H EGE luminescence, 30 min;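 active means CYP2C19 inhibition above a set limit at 5 µM in the primary screen, cut at about 50% in these data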;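 further: plate controls were negative control wells for no effect and 2.5 mM tranylcypromine positive control for full effect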
Target sequence (P33261 whole entry, looked up): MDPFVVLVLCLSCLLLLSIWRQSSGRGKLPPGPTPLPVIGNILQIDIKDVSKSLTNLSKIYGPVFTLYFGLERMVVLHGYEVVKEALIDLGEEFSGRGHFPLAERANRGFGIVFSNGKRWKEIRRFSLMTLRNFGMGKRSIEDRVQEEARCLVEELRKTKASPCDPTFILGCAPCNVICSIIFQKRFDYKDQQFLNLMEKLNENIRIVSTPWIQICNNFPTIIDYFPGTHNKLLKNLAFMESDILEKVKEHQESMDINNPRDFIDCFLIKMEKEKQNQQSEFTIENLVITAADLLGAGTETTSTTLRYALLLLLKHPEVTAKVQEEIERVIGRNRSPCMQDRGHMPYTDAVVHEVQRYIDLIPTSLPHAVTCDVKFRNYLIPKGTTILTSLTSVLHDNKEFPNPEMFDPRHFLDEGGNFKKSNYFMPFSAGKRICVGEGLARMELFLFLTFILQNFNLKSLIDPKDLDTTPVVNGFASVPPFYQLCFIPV
CYP2C9 activ – increases human cytochrome P450 2C9 activity. activation factor at 5 µM. P11712. actives 1.4% (n = 96,000). recombinant CYP2C9, luciferin-H conversion, luminescence; hits give high values; factor 1 = untreated enzyme, 0 = blocked. AID 1024;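 active means activation factor of 2 or more for CYP2C9 at a 5 µM dose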;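 further: 0 = sulfaphenazole-blocked wells and 1 = vehicle-only wells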
PLK1 kinase inh – PLK1 (human) kinase inhibition; P53350; recombinant PLK1 kinase, TR-FRET peptide phosphorylation; inhibition, % at 10 µM; actives 0.53% (n = 97,000); AID 619;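 active means inhibition of 50% or more in the single-concentration screen; inactive means inhibition below 50%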;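 further: 0% = DMSO max control and 100% = H-89 dihydrochloride min control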
CYP2C19 activ – increases human CYP2C19 enzyme activity. recombinant CYP2C19, luciferin-H EGE luminescence; hits give high values; 0 = fully inhibited enzyme, 1 = untreated enzyme. 96,000 tested, under 10 active. P33261. activation factor at 5 µM;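 active means activation factor of at least 2 at 5 µM in the primary screen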;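 further: 0 = wells with 2.5 mM tranylcypromine and 1 = vehicle-only wells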
CYP2C9 inhib – human CYP2C9 inhibition; CYP2C9 Supersomes, luciferin-H conversion, luminescence; inhibition, % at 5 µM; actives 20% (n = 96,000); AID 777;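 active means blocking of liver enzyme CYP2C9 beyond about 50% at 5 µM, limit read from the data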
* = called active by the depositor; . = no result shown.

SMILES	Plk1 PBD FP	CYP2C19 inh	CYP2C9 activ	PLK1 kinase inh	CYP2C19 activ	CYP2C9 inhib
Cc1noc(C)c1C(=O)OCC(=O)NC(c1ccccc1)c1ccccc1	-12.5	9.1	0.9	-9.2	0.9	12.0
S=c1[nH]ncn1/N=C/c1ccc(N2CCOCC2)cc1	8.8	24.2	1	-11.7	0.8	3.6
CC(=O)Nc1ccc(C(=O)n2nc(C)cc2C)cc1	.	3.8	1.1	.	1	-8.1
Cn1c(=O)c(C(=O)c2ccccc2)nc2ccccc21	2.4	43.0	1.4	2.2	0.6	-40.8
Cc1ccc(C(=O)Nc2ccc(N3CCOCC3)cc2)cc1	0.0	5.4	0.9	-6.5	0.9	6.1
CCCCn1c(SCC(=O)Nc2ccc3c(c2)OCO3)nc2c1c(=O)n(C)c(=O)n2C	8.6	8.2	0.9	14.1	0.9	14.7
NS(=O)(=O)c1ccc(CCNc2ncnc3c2c(-c2ccccc2)cn3-c2ccc(F)cc2)cc1	13.3	23.1	0.4	-18.0	0.8	56.9*
COC(=O)c1ccc(NC(=O)CN(C2CCCCC2)S(C)(=O)=O)cc1	-24.8	25.0	0.8	-7.2	0.8	18.5
CCOCCCNS(=O)(=O)c1ccc(NC(=O)N2c3ccccc3Sc3ccccc32)cc1	-41.9	46.1	0.1	-2.5	0.5	92.2*
O=C(CNC1CCCCCC1)Nc1ccccc1N1CCCCC1	-14.8	56.6*	0.8	-2.8	0.4	23.5
NS(=O)(=O)c1ccc(CCNc2cc(=O)n(Cc3ccc(F)cc3)c(=O)[nH]2)cc1	.	2.5	0.9	.	1	9.4
CCCSC1=C(C#N)C(c2ccc(Cl)cc2Cl)CC(=O)N1 (centres undefined)	-9.3	36.8	0.3	-15.3	0.6	67.0*
COC(=O)c1cc(OC)c(OC)cc1NC(=O)c1c(C)noc1C	-20.6	.	.	-1.5	.	.
COc1ccc(N2CCN(C(=S)Nc3cc(C)ccc3C)CC2)cc1	1.3	32.3	0.7	-14.1	0.7	25.4
CCCn1c(NCc2cc(OC)ccc2OC)nc2ccccc21	2.1	68.1*	0.7	-10.3	0.3	28.0
O=C(CSc1nnc(NC(=O)c2ccco2)s1)NC1CCCCC1	17.7	-6.2	0.9	-9.2	1.1	5.2
CCOC(=O)N1CCC(NS(=O)(=O)c2ccc3c(c2)OCC(=O)N3)CC1	4.3	1.1	1	0.4	1	1.9
Cn1c(=O)[nH]c(=O)c2c1nc(N1CCCCC1)n2CCOc1ccccc1	-26.7	29.6	0.9	-2.8	0.7	7.8
O=C1CC(=O)C(n2cncn2)C(c2ccc(Cl)cc2)C1 (centres undefined)	-4.7	6.5	0.9	-11.9	0.9	10.0
Cn1c(=O)c2c(nc(NCc3ccccc3)n2Cc2ccc(F)cc2)n(C)c1=O	3.9	.	.	4.0	.	.
CCCS(=O)(=O)N1CCC(C(=O)N2CCOCC2)CC1	0.2	6.9	0.9	4.7	0.9	6.8
CN(C(=O)c1ccc(Cl)cc1)C1=CCCCC1CCC#N (centres undefined)	16.5	64.3*	0.8	-9.2	0.4	15.3
N#CC1=C(SCC(=O)Nc2ccccc2)NC(=O)CC1c1ccc(O)cc1 (centres undefined)	25.5	70.9*	0.7	8.4	0.3	33.6
O=S(=O)(NCc1ccccc1)c1ccc(S(=O)(=O)N2CCCCC2)cc1	-5.0	-7.7	1	-8.2	1.1	-3.5
CCOC(=O)N1CCN(Cc2c(F)cccc2F)CC1	-1.5	76.3*	0.6	-6.0	0.2	35.7
SMILES	Plk1 PBD FP	CYP2C19 inh	CYP2C9 activ	PLK1 kinase inh	CYP2C19 activ	CYP2C9 inhib
CC(C)C(NS(=O)(=O)c1ccc(Br)s1)C(=O)O (centres undefined)	8.8	-6.2	1.1	-6.5	1.1	-10.5
Nc1nonc1C(=O)NCCNCc1ccccc1	-4.5	-3.6	1.1	-1.8	1	-10.0
Cc1cccc(NC(=O)CSc2ncnc3nc[nH]c23)c1C	24.3	.	.	16.4	.	.
O=C(CSc1nnc(C2CC2)n1Cc1ccccc1)c1cc2ccccc2o1	-9.6	92.7*	0.1	-21.2	0.1	87.8*
O=C(NCc1cccs1)c1cccc(S(=O)(=O)N2CCCCC2)c1	.	75.0*	0.3	.	0.3	67.2*
Cc1nn(Cc2c(F)c(F)c(F)c(F)c2F)c(C)c1NC(=O)c1ccc(COc2ccc(F)cc2)o1	8.6	39.7	0.8	-9.8	0.6	17.0
O=C(Nc1ccccc1)C1CCCCC1	-22.4	.	.	0.0	.	.
N#C/C(=C\c1cc([N+](=O)[O-])c(N2CCCCC2)cc1N1CCCCC1)c1nn(-c2ccccc2)c(N)c1C#N	8.6	68.6*	0	-4.2	0.3	96.8*
CC(C)CC(=O)NC(=S)Nc1nc(-c2cccc3ccccc23)cs1	-13.1	41.5	0.4	-0.8	0.6	57.2*
CCOC(=O)c1cc(C)n(Cc2ccccc2)c1C	-1.6	65.3*	0.5	-3.7	0.3	50.1*
CCCc1nnc(SCC(=O)Nc2ccc(OCC)cc2)n1N	-11.4	5.3	0.8	-5.7	0.9	23.6
COc1ccc(S(=O)(=O)N2CCCC(C(=O)NCc3ccco3)C2)cc1Cl (centres undefined)	1.7	32.6	1.5	-8.9	0.7	-45.3
COCCSc1ccccc1C(=O)NCc1ccc2c(c1)OCO2	5.7	48.2	0.8	-9.3	0.5	24.4
N#Cc1nc(COc2ccc(F)cc2)oc1N1CCC(Cc2ccccc2)CC1	-20.2	16.3	0.3	-10.1	0.8	70.1*
COc1ccccc1NS(=O)(=O)c1cccs1	-11.4	80.9*	2.2*	-14.5	0.2	-116.6
CC(C)OP(=O)(OC(C)C)C(NC(=O)c1ccc(Br)cc1)c1ccccc1 (centres undefined)	-8.2	49.9	0.6	-9.9	0.5	41.0
CS(=O)(=O)N1CCN(C(=O)c2ccc(Br)s2)CC1	-2.0	94.1*	0.6	-7.7	0.1	40.5
CC(O)CNc1nc2ccccc2n1CC(=O)NCCc1ccc(Cl)cc1 (centres undefined)	14.0	50.3*	0.6	-6.4	0.5	36.3
Nc1nc(NCc2ccccc2)nc(-c2ccccc2)n1	-3.8	80.1*	0.2	-5.2	0.2	78.3*
CCOC(=O)c1c(CN2CCC(C)CC2)oc2ccc(OC)cc12	4.3	52.5*	0.8	-9.4	0.5	23.3
O=C(CSc1nnc(COc2ccccc2)n1-c1ccccc1)c1cccs1	.	97.5*	0	.	0	96.8*
COCCNC(=O)CSCc1nc(-c2ccc(SC)cc2)oc1C	-11.0	-2.0	1	-5.0	1	-4.7
CCc1c(C)c(C#N)c2nc3ccccc3n2c1NCCN(C)C	-4.8	4.1	0.8	-4.8	1	22.1
O=C(Cc1ccccc1)NC(=S)Nc1cccc(C(F)(F)F)c1	12.0	2.4	0.9	-6.3	1	13.1
CNc1oc(-c2ccc(C)cc2)nc1P(=O)(c1ccccc1)c1ccccc1	-2.7	24.9	0.2	-9.3	0.8	81.0*
